SMILES strings stand for the structures. Results filed as inconclusive are left out. Active and inactive are the calls of the source. The calls were made as follows: active = hit-call score of the fitted dose curve at least 0.9, where 1 is the maximum; inconclusive = response in the unintended direction; inactive = score below 0.9.

Estrogen receptor beta (Homo sapiens), sequence (Q92731 whole entry, looked up, the tested form may be a part): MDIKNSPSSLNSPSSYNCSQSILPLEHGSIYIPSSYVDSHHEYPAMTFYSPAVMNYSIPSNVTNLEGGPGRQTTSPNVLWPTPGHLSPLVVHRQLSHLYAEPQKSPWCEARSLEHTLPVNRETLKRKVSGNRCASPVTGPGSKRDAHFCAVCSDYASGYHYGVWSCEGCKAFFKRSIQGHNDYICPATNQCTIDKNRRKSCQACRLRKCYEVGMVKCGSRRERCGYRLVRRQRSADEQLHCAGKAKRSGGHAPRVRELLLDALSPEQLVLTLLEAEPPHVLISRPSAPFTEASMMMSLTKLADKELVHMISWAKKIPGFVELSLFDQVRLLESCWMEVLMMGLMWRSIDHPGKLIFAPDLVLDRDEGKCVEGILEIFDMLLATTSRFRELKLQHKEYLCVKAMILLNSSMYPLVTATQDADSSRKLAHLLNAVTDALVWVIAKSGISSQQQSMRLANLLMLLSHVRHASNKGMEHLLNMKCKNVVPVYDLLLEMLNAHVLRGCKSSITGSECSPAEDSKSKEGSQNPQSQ

The assay deals with Estrogen receptor beta (Homo sapiens) (UniProt Q92731). Kind of assay: OT_ER_ERbERb_0480: Odyssey Thera (OT) 8-hour HEK293T Protein-Complementation Assay for Estrogen Receptor-beta/-beta Homodimer (AID 2283357).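 Also: active means signal gain over DMSO baseline.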 The procedure, abridged:
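Fluorescence intensity, nuclear for agonists and nuclear plus cytoplasmic for antagonists, was quantified by laser scanning cytometry versus vehicle after 8 h treatment. The cells were HEK293T stably carrying ER beta LBD fragment-complementation partners.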
Consider `CC12CCC(C1)C(C)(C)C2O` (centres undefined), for which the compound was called inactive.
For the compound `CC(C)(C)C1CCC(O)CC1` (centres undefined), the compound was classed as inactive.
Still for that read-out and setting: in the case of `CCCC[N+](C)(CCCC)CCCC` it was “inactive”; in that of `CC(O)CN` (centres undefined), “inactive”; in that of `CCCC(O)C(CC)CO` (centres undefined), “inactive”.
Still for that read-out and setting: the entry for `OCC=Cc1ccccc1` is “inactive”; for `CC(=O)C1C(=O)C=C(C)OC1=O` (centres undefined) it is “inactive”.
On to `CNC(=C[N+](=O)[O-])NCCSCc1ccc(CN(C)C)o1`, for which the outcome was inactive.
As for `CC(=O)OC(C)(C)C`, the call was inactive.
For `O=C(O)CS`, the outcome was inactive.
Same read-out and setting: the entry for `CCC(=O)OC(C)(C)C1CC=C(C)CC1` (centres undefined) is “inactive”; for `CCCO[Si](OCCC)(OCCC)OCCC` it is “inactive”.
With `[Na+]`, the outcome was inactive.
As a reminder, the AC50 is the concentration at which the activity in the assay is half-maximal. Take `CCCc1ccc(O)cc1`: the half-maximal activity concentration (AC50) was 33.4 µM (active).
As for `CCCCCCC(C)O` (centres undefined), the compound was called inactive.
For the compound `CCCCCCCCCOS(=O)(=O)O`, the compound was classed as inactive.
Consider `COc1cc(OC)c2ccc(=O)oc2c1`, for which the outcome was inactive.
Consider `CCCCCCCCCO`, for which the result was inactive.
Consider `CC(CCO)CC(C)(C)C` (centres undefined), for which the call was inactive.
The same measure, in the same setting: in the case of `c1ccc(OCCOc2ccccc2)cc1` it was “inactive”; in that of `COc1ccc2[nH]cc(CCNC(C)=O)c2c1`, “inactive”.
For `CC(C)N(c1ccccc1)C(C)C`, the result was inactive.
On to `CCC(C)COC(=O)CC(C)C` (centres undefined), for which the result was inactive.
Still for that read-out and setting: in the case of `CC(C)(C)c1ccc(S)cc1` it was “inactive”.
Same read-out and setting: in the case of `FC(F)(F)c1ccc(Cl)c(Cl)c1` it was “inactive”; in that of `CCCCCCCCOS(=O)(=O)O`, “inactive”.
Regarding `CCCO`, the result was inactive.
Turning to `CC(=O)c1ccc(O)cc1`, the compound was called inactive.
Consider `O=C(OCc1ccccc1)c1ccccc1O`, for which the AC50 is 54.6 µM (active).

These data come from PubChem BioAssay (EPA / NIEHS).
